Screens deposited in PubChem by several laboratories.
Hits are enriched below; roughly 1.5% of the tested compounds scored in any of these assays.
miR-122 sensor = miR-122 inhibition in Huh7 cells | activation (reporter increase), % at 12.5 µM | Huh7 miR-122 Renilla luciferase sensor, 48 h; neutral wells = 0, positive control = 100 | AID 602342 | 340,000 tested, 0.3% active;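 active = mean replicate activation score at least 90 and every replicate individually at or above 90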;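 also: higher luciferase means less miR-122 activity so hits act as miR-122 inhibitors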
RAD54 branch = RAD54 (human) branch migration inhibition; RAD54 Holliday junction branch migration, FAM/BHQ fluorescence; inhibition, % at 10.4 µM; 360,000 tested, 0.14% active; AID 602329;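 active = mean normalized replicate activity at least 40 and at least half of replicates scoring 40 or more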;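 also: 0% = median of neutral control wells and 100% = median of positive control wells; inhibitors cause a drop in the FAM fluorescence signal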
FID counter = displaces DNA intercalator in HCV helicase counter-screen | DNA fluorescent intercalator displacement, fluorescence | inhibition, % at 7.9 µM | 290,000 tested, 0.17% active; in the data active = inhibition above about 37%;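 also: 0% = vehicle and 100% = reference compound; higher means more ethidium bromide displaced from hairpin DNA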
NRP1-CendR mod = modulators of CendR peptide binding to human neuropilin-1. 360,000 tested, 0.85% active. O14786. AID 602438. inhibition, % at 25 µM. FAM-RPARPAR peptide binding to NRP-1, fluorescence polarization;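 active = inhibition or corrected inhibition above about 18%, plus a signal ratio from 0.5 to 1.5, limit read from the data, passing the limit was not always enough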
Target sequence (O14786 whole entry, looked up): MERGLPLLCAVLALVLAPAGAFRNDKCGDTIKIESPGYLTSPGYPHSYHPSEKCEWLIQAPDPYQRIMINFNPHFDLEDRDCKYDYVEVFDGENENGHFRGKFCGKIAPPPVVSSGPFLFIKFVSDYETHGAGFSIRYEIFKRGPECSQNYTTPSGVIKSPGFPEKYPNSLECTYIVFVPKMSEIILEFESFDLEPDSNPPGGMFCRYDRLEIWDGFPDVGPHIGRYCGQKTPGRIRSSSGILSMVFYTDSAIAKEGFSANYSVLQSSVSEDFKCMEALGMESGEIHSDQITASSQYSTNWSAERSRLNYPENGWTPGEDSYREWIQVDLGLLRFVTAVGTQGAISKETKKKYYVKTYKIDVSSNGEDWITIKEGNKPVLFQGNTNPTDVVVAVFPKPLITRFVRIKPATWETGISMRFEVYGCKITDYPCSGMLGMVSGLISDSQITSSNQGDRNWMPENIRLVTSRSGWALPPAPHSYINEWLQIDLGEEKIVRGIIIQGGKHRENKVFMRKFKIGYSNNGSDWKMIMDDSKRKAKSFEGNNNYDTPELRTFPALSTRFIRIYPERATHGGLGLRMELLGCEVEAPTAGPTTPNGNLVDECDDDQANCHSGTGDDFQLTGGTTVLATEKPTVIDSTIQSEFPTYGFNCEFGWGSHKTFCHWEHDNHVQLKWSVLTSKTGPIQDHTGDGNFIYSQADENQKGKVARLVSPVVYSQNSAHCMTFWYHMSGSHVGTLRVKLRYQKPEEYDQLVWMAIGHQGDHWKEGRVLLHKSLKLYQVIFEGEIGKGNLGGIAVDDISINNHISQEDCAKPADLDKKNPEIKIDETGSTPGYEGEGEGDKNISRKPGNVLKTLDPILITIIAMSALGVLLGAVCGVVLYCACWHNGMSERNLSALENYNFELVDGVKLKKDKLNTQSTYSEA
RAD52 anneal inh = blocks human RAD52 DNA annealing; P43351; recombinant RAD52 DNA annealing, FRET fluorescence; inhibition, % at 18.7 µM; 360,000 tested, 0.46% active;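 active = every replicate showing at least 50% inhibition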
Glyco luc inh = blocks N-linked glycosylation in D54 reporter cells. D54 ERlucT glycosylation luciferase reporter, 24 h; percent of 100 nM tunicamycin response. reporter increase, % at 12.5 µM. 360,000 tested, 0.23% active. AID 588692;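 active = mean luciferase reporter signal, scaled so untreated is 0 and the glycosylation-blocking control 100, at or above a set limit in every replicate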;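 also: luciferase carries N-glycosylation sites so blocking glycosylation raises the light; 0% = median of neutral control wells and 100% = median of 100 nM tunicamycin wells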
The depositor's hits bear a star; i = inactive; . = no result given; [ ] = remark or other dose.

SMILES | miR-122 sensor | RAD54 branch | FID counter | NRP1-CendR mod | RAD52 anneal inh | Glyco luc inh
COc1cc(OC)cc(C(=O)Nc2ncc3c(n2)CC(C)CC3=O)c1 (configuration not stated) | 5.6 | 3.2 | -16.9 | 34.8* | . | 0.7
CO[C@@H]1CN(C)C(=O)c2ccc(NC(=O)C3CC3)cc2OC[C@H](C)N(Cc2cncnc2)C[C@@H]1C | 34.0[16.7 µM] | . | . | . | . | .
OC(CSc1nc2ccccc2s1)CC(O)c1ccccc1 (configuration not stated) | . | -3.7 | . | . | 0.4 | .
C[C@@H]1CN([C@H](C)CO)C(=O)Cc2cc(NC(=O)CCCN(C)C)ccc2O[C@@H]1CN(C)Cc1ccc(-c2ccccc2)cc1 | -23.4[16.7 µM] | 7.9 | . | . | 79.1* | .
O=C(N/N=C/c1ccc2c(c1)OCO2)c1cc(-c2ccccc2)nc2ccccc12 | . | . | -2.3 | 26.2* | -0.9 | 1.7
CN(C)CCCN1C(=O)c2cccc3c(Br)ccc(c23)C1=O | . | . | 13.5 | 24.8* | -3.9 | 40.0*
Nc1ccc2cc3ccccc3cc2c1 | -4.2 | 0.1 | . | -68.9 | 1.0 | 2.0
COc1ccccc1CNC(=O)C[C@@H]1CC[C@H]2[C@@H](COC[C@@H](O)CN2Cc2cccc(-c3ccncc3)c2)O1 | 2.9[16.7 µM] | -3.8 | . | . | -14.3 | .
COc1cc(F)ccc1-c1csc(C(NC(C)=O)c2ccc(F)c(F)c2)n1 (configuration not stated) | -4.5 | 5.2 | . | -7.8 | -8.9 | 42.2*
COc1cc2ccccc2cc1C(=O)N(CCN(C)C)c1nc2ccc(C)cc2s1 | -13.1 | 14.4 | 14.0 | 14.9 | 42.4 | 12.0
CO[C@H]1CN(C)C(=O)c2cc(NC(=O)Nc3cccc(F)c3)ccc2OC[C@H](C)N(C(=O)C2CC2)C[C@H]1C | 4.4[16.7 µM] | -6.4 | . | . | . | .
COc1ccc(C(=O)NC(=O)Nc2ncccc2C)cc1 | -2.7 | 7.5 | -1.2 | 31.2* | . | 0.6
O=C(C[C@H]1C[C@@H]2c3cc(NC(=O)C4CCC4)ccc3O[C@@H]2[C@@H](CO)O1)NCc1ccc2c(c1)OCO2 | -1.5[16.7 µM] | 5.9 | . | . | 4.3 | .
COc1ccc(C#Cc2ccc([C@H]3[C@@H](CO)N4CCCCN(C(=O)Nc5cccc(F)c5)C[C@H]34)cc2)cc1 | -24.1[16.7 µM] | 50.7* | . | . | . | .
CCN(CC)c1ccc(N=Cc2ccc(N(CC)CC)cc2O)cc1 | 2.0 | . | -3.3 | -216.6 | . | 2.5
CCCCCCC(=O)N(O)C1CC(=O)N(Cc2ccccc2)C1=O (configuration not stated) | -29.8 | -5.1 | -0.1 | -1.0 | . | 49.2*
CO[C@@H]1CN(C)C(=O)c2ccc(NC(=O)c3cnccn3)cc2OC[C@@H](C)N(C)C[C@@H]1C | . | . | . | . | -3.2 | .
CO[C@H]1CN(C)C(=O)c2ccc(NC(=O)C3CC3)cc2OC[C@@H](C)N(C(=O)c2cnccn2)C[C@@H]1C | . | . | . | . | 0.5 | .
COc1ccc2ccc3cccc[n+]3c2c1 | -12.0 | 50.5* | . | 1.2 | 9.9 | 3.1
O=C(c1ccc(-c2ccccc2Cl)s1)N1CCOCC1 | 47.6 | 13.8 | . | 34.6* | -11.2 | -5.2
CCOC(=O)CCC(NC(=O)CCC(=O)NC(CCC(=O)OCC)C(=O)OCC)C(=O)OCC (configuration not stated) | -17.3 | . | -22.1 | 7.2 | . | 0.3
Cn1nc(C(F)(F)F)c(C#N)c1N1CCN(c2cccc(C(F)(F)F)c2)CC1 | 1.6 | . | -7.2 | 39.0* | . | 1.1
COc1ccc2c3c([nH]c2c1)[C@H](CO)N(C(=O)CN(C)C)CC31CCN(Cc2ccncc2)CC1 | . | . | . | . | 2.3 | .
COc1ccccc1NS(=O)(=O)c1cc(N/C(=N\S(=O)(=O)c2ccccc2)c2ccc(F)cc2)ccc1Cl | 73.7 | -1.2 | -11.5 | 33.6* | . | 0.0
[O-]/C(=C(\C(=S)NCCN1CCOCC1)[n+]1ccccc1)c1ccc(Cl)s1 | 1.4 | 8.2 | 0.3 | -28.8 | -18.6 | 2.4
SMILES | miR-122 sensor | RAD54 branch | FID counter | NRP1-CendR mod | RAD52 anneal inh | Glyco luc inh
CCCC#Cc1ccc([C@@H]2[C@H](CO)N3C(=O)CN(C(=O)Cc4cccnc4)C[C@@H]23)cc1 | . | . | . | . | -8.5 | .
CCC(C)(C)NC(=O)C(c1cccn1C)N(C(=O)Cn1nnc2ccccc21)c1ccc(OC)cc1OC (configuration not stated) | 91.7* | 3.3 | -43.3 | -1.7 | . | -0.7
Cc1ccc2c(c1)[C@H]1[C@H](CO2)[C@H](c2ccccc2)[C@]2(C)C(=O)Nc3ccc(Br)cc3C(=O)N12 | . | 0.2 | . | 9.3 | -37.6 | 30.4*
Nc1ncc(Br)cc1S(=O)(=O)NC1CCCCC1 | 126.0* | -19.8 | -10.7 | 7.8 | -2.0 | -2.3
COc1cccc(-c2ccc([C@@H]3[C@@H](CO)N4C(=O)CN(C(=O)NC(C)C)C[C@H]34)cc2)c1 | . | . | . | . | 1.9 | .
O=c1cc(CSc2n[nH]c(-c3ccncc3)n2)nc2sccn12 | . | . | -0.9 | 23.5* | -15.0 | -2.0
Cc1noc(C)c1S(=O)(=O)Nc1ccc2c(c1)C(=O)N([C@@H](C)CO)C[C@@H](C)[C@H](CN(C)S(=O)(=O)c1ccc(F)cc1)O2 | -7.4[16.7 µM] | . | . | . | . | .
COCCCNS(=O)(=O)c1ccc(OC)c(Cl)c1Cl | 16.2 | 19.9 | -2.3 | -16.9 | -15.7 | -0.4
COc1ccc(-c2cc3c(=O)n(CC(=O)NCCCN4CCC(N5CCCCC5)CC4)ncn3n2)cc1 | -3.4 | 5.7 | 40.2* | 4.7 | 20.5 | -6.8
CC(=O)Nc1ccc2c(c1)n(C)c(=O)n2C | . | -7.2 | -0.9 | 7.9 | . | 3.7
CN(C)C(=O)c1cccc(-c2cnc3c(NC=O)cc(-c4ccccc4N(C)C)cn23)c1 | -6.0 | -169.8 | . | 127.7 | i | 10.8
CC(C)NC(=O)Nc1ccc2c(c1)C(=O)N([C@H](C)CO)C[C@H](C)[C@H](CN(C)C(=O)NC1CCCCC1)OCCCC[C@@H](C)O2 | -1.2[16.7 µM] | 1.2 | . | . | 7.0 | .
COc1ccc(S(=O)(=O)N2CCCCN3[C@@H](CO)[C@@H](c4ccc(C5=CCCCC5)cc4)[C@@H]3C2)cc1 | -3.3[16.7 µM] | -12.0 | . | . | 50.4* | .
COc1ccc(C#Cc2ccc3c(c2)[C@@H]2[C@@H](CCN2C(=O)c2ccncc2)[C@@H](CO)N3C)cc1 | -4.6[16.7 µM] | 15.6 | . | . | 62.3* | .
C[C@@H]1CN([C@H](C)CO)C(=O)c2c(c3ccccc3n2C)-c2ccccc2CO[C@H]1CN(C)C(=O)CCN(C)C | . | 3.5 | . | . | 56.6* | .
O=C1NC(=S)NC1=Cc1ccco1 | -14.5 | -9.9 | . | -10.9 | -85.1 | 1.5
Cn1c(=O)c(Nc2ccc(O)cc2)c2c3c(cccc31)C(=O)c1ccccc1-2 | . | . | 3.1 | 80.9* | -1.5 | -2.0
COc1ccc(S(=O)(=O)N2CCC3(CC2)CN(C(=O)CN(C)C)[C@H](CO)c2c3c3ccc(OC)cc3n2C)cc1 | . | . | . | . | 57.3* | .
CC(=O)c1cccc(NC(=O)NCc2ccccn2)c1 | 13.5 | 0.8 | 0.0 | 5.9 | -10.8 | -6.2
Cc1c(CC(=O)O)c(=O)oc2cc(OCc3ccc(F)cc3Cl)ccc12 | . | 3.2 | -27.5 | 50.9* | -7.4 | 1.9
O=C(OCc1ccccc1)c1cnc(Cl)c(Cl)c1 | -1.2 | -13.2 | -5.7 | 18.7 | -51.0 | 0.4
COc1cccc(CN2[C@@H](CO)[C@@H](c3ccccc3)C23CN(C(=O)C2CCOCC2)C3)c1 | . | . | . | . | -46.7 | .
